In PubChem BioAssay AID504941 (Broad Institute, 2011):
Out of some 1,200 compounds screened, about 170 (14%) were called active. The rule behind the calls is not given here. The list is a sample of the results. Measured potencies and affinities stand elsewhere.

Experiment: twin-arginine translocation blockade, bacterial reporter – cherry-pick, set 2, plate reader, dose response (AID 504941)
Settings: E. coli Tat transport reporter; series mostly up to 38 µM
For `O=C(NCc1cccc(Cl)c1)c1cnn2c1NC(c1ccco1)CC2C(F)(F)F` (stereo not given), the outcome was “inactive”.
In the case of `O=C(CSc1nc2ccccc2c(=O)[nH]1)N1CCN(c2ccccc2F)CC1`, the outcome is reported as “inactive”.
With `CC1Cc2cc(/C(O)=C3/C(=O)C(=O)N(Cc4ccco4)C3c3cccs3)ccc2O1` (stereo not given) the outcome was “inactive”.
In the case of `O=C(CNc1ccc(Cl)cc1)c1ccc(Br)cc1`, the outcome is reported as “inactive”.
For `CC(C)c1ccc(OCC(=O)NC2=NCCS2)cc1`, the outcome was “inactive”.
In the case of `CCCCOC(=O)C1=C(C)NC(=O)NC1c1ccc2c(c1)OCO2` (stereo not given), the outcome is reported as “inactive”.
With `CCN1CCCC1CNC(=O)C(=O)NC(C)C` (stereo not given) the outcome was “inactive”.
With `COc1cc(CNCc2ccccn2)ccc1OCc1c(Cl)cccc1Cl` the outcome was “inactive”.
In the case of `Cc1c(NC(=O)Nc2ccccc2)cccc1[N+](=O)[O-]`, the outcome is reported as “inactive”.
For `CC1CN(S(=O)(=O)c2ccc(C(=O)Nc3ccccc3F)cc2)CC(C)O1` (stereo not given), the outcome was “inactive”.
For `Clc1ccc(C2[C@H]3CN(Cc4cccnc4)[C@H](c4ccccc4)C34CC2(c2ccccc2)C4)cn1` (stereo not given in full), the outcome was “inactive”.
In the case of `Cc1ccc(NC(=O)CCCc2nc3ccccc3s2)c(O)c1`, the outcome is reported as “inactive”.
In the case of `Cc1cnc(C(=O)OCC(=O)Nc2sc3c(c2C#N)CCC3)cn1`, the outcome is reported as “inactive”.
For `N#Cc1cn(CC(=O)N2CCCc3ccccc32)c2ccccc12`, the outcome was “inactive”.
In the case of `COc1cc(S(=O)(=O)Nc2cc(C)cc(C)c2)ccc1F`, the outcome is reported as “inactive”.
With `COc1ccc(OC2OC3COC(c4ccco4)OC3C(O)C2NC(C)=O)cc1` (stereo not given) the outcome was “inactive”.
In the case of `Cc1ccc(C(=O)CN2/C(=C(\O)c3ccccc3)C(=O)c3ccccc3S2(=O)=O)c(C)c1`, the outcome is reported as “inactive”.
With `CC(=O)c1c(C)[nH]c(C(=O)Nc2ccccc2N2CCOCC2)c1C` the outcome was “inactive”.
In the case of `COc1cccc(C(=O)NCCS(=O)(=O)NCc2ccccn2)c1`, the outcome is reported as “inactive”.
In the case of `Clc1ccccc1-c1nn2c(-c3ccncc3)nnc2s1`, the outcome is reported as “inactive”.
For `O=C(O)CN1C(=O)CC(Cc2ccc(Cl)cc2)C1=O` (stereo not given), the outcome was “inactive”.
For `Cc1c(N2C(=O)c3cccc4cccc(c34)C2=O)c(=O)n(-c2ccccc2)n1C`, the outcome was “inactive”.
For `CCOC(=O)c1c2c3c(c(Cl)ccc3[nH]c1=O)C(=O)c1ccccc1-2`, the outcome was “inactive”.
With `CCOC(=O)c1ccccc1-n1nnnc1C` the outcome was “inactive”.
In the case of `CCCCN1CC(COCc2ccccc2)Oc2cccc(N3CCCC3)c2S1(=O)=O` (stereo not given), the outcome is reported as “inactive”.
In the case of `CC(=O)Nc1cccc(Oc2nc(C(F)(F)F)nc3ccccc23)c1`, the outcome is reported as “inactive”.
With `COc1ccc(NS(=O)(=O)c2cc(NC(=O)CCc3ccc(OC)c(OC)c3)ccc2N2CCOCC2)cc1` the outcome was “inactive”.
For `O=C(CNC1CCCCC1)Nc1cc(S(=O)(=O)N2CCOCC2)ccc1Cl`, the outcome was “inactive”.
In the case of `O=C(CNC1CCCCCC1)Nc1ccccc1N1CCCCC1`, the outcome is reported as “inactive”.
For `COC(c1ccccc1)c1nnc(CCC(=O)N(C)C(C2CC2)C2CC2)o1` (stereo not given), the outcome was “inactive”.
With `CCOC(=O)C1(Cc2cccc(F)c2)CCN(C2CCOCC2)CC1` the outcome was “inactive”.
In the case of `C(=N\n1cncn1)/c1ccc(N2CCOCC2)cc1`, the outcome is reported as “inactive”.
With `COc1ccc(/C=N/Nc2ccccn2)cc1O` the outcome was “inactive”.
With `CC(NC(=O)c1ccc([N+](=O)[O-])cc1[N+](=O)[O-])c1ccc(-c2ccccc2)cc1` (stereo not given) the outcome was “inactive”.
With `CCOc1ccc(NC(=O)c2ccc(NC(=O)COC(=O)Cc3ccc(OC)cc3)cc2)cc1` the outcome was “inactive”.
With `Cc1ccc(-n2nnnc2SCC(=O)Nc2ccc3c(c2)OCCO3)cc1C` the outcome was “inactive”.
In the case of `Cn1ncc(Cl)c1C(=O)NCc1ccc(Cl)cc1`, the outcome is reported as “inactive”.
With `COC(=O)c1ccc(OC(=O)c2nn(C)cc2Cl)c(OC)c1` the outcome was “inactive”.
For `O=C(Cc1ccccc1Cl)c1ccccc1`, the outcome was “inactive”.
In the case of `CCN(Cc1ccccc1)S(=O)(=O)c1c[nH]c(C(=O)OC)c1`, the outcome is reported as “inactive”.
In the case of `O=C(O)Cn1cc(C(=S)N2CCOCC2)c2ccccc21`, the outcome is reported as “inactive”.
In the case of `CCCCc1ccc(N=N/C(C(=O)Nc2ccc(NC(C)=O)cc2OC)=C(/C)O)cc1`, the outcome is reported as “inactive”.
With `CC(=O)NC(Cc1ccc(F)c(F)c1)C(=O)NC1CCN(c2c(Cc3ccccc3)c(C)nc3ncnn23)CC1` (stereo not given) the outcome was “inactive”.
In the case of `O=C1CC(c2cc(-c3ccccc3)no2)C1`, the outcome is reported as “inactive”.
With `CNC(=O)CNC(=O)Nc1ccc(C)cc1` the outcome was “inactive”.
For `CCN(C[C@H]1N[C@@](Cc2ccccc2)(C(=O)OC)[C@H]2C(=O)N(C)C(=O)[C@@H]12)C(C)=O`, the outcome was “inactive”.
For `Cn1cc(CN2CCC(CO)(CCCc3ccccc3)CC2)c(-c2ccccc2)n1`, the outcome was “inactive”.
With `Cc1ccc(NC(=O)c2ccc(Oc3ncccn3)cc2)cc1` the outcome was “inactive”.
With `Cc1cc(=O)[nH]c(SCC(=O)NCc2ccc3c(c2)OCO3)n1` the outcome was “inactive”.
With `CC(C)C(=O)Nc1ccc(Nc2ccccc2)cc1` the outcome was “inactive”.
In the case of `CCCCOc1ccc(NC(=O)c2cc(F)c(F)cc2Cl)cc1`, the outcome is reported as “inactive”.
For `O=C(NCCc1ccccc1)c1n[nH]c2ccccc12`, the outcome was “inactive”.
With `O=C(Cn1nc(C(=O)O)c2ccccc2c1=O)NCc1ccco1` the outcome was “inactive”.
For `CCc1ccc(C(C(=O)NC2CCCC2)N(CCOC)C(=O)CCC(=O)Nc2cc(C)on2)cc1` (stereo not given), the outcome was “inactive”.
With `Cc1nc(SCc2ccc(C(=O)O)cc2)c2c(C)c(C)sc2n1` the outcome was “inactive”.
With `CN(C)CCCNC(=O)C(=O)NCC1CCCO1` (stereo not given) the outcome was “inactive”.
For `CCO[C@@H]1OC(C(=O)O)=C[C@H](C)[C@H]1CCCO`, the outcome was “inactive”.
In the case of `CC(=O)Oc1ccc(C(=O)Cc2ccccn2)c(O)c1`, the outcome is reported as “inactive”.
With `CC(C)[C@@H](C(=O)N1CCNCC1)n1cc(CCO)nn1` the outcome was “inactive”.
In the case of `CCOC(=O)c1cnn(-c2cc(C)c3ccccc3n2)c1N`, the outcome is reported as “inactive”.
For `NS(=O)(=O)c1ccc(CCNc2nc(C(F)(F)F)nc3ccccc23)cc1`, the outcome was “inactive”.
For `CCSC(=O)NC12CC3CC(CC(C3)C1)C2`, the outcome was “inactive”.
With `Cc1ccc(C)n1-c1ccc(-c2ccnc(N)n2)cc1` the outcome was “inactive”.
For `O=[N+]([O-])c1cccc(N(CC(O)CN2CCCCC2)S(=O)(=O)c2ccccc2)c1` (stereo not given), the outcome was “inactive”.
For `C#CC(C)(CC)NC(=O)c1cc2cccc(CC=C)c2oc1=O` (stereo not given), the outcome was “inactive”.
For `COc1ccc(S(=O)(=O)N2CCC(C(N)=O)CC2)cc1`, the outcome was “inactive”.
For `CCOC(=O)c1c(NC(=O)CSc2n[nH]c(CNc3ccccc3)n2)sc(C)c1C`, the outcome was “inactive”.
In the case of `C=CCN1C=C2C(=O)C(C)(OC(=O)c3ccc(OC)cc3)C(=O)C(c3ccco3)=C2C=C1CCCC` (stereo not given), the outcome is reported as “inactive”.
In the case of `O=C(O)c1cccc(NC(=O)c2ccccc2)c1`, the outcome is reported as “inactive”.
For `CC(C)N(c1ccccc1)c1ccc(NC(=O)COC(=O)CCN2C(=O)c3cccc([N+](=O)[O-])c3C2=O)cc1`, the outcome was “inactive”.
